Assay outcomes as filed in PubChem BioAssay.
Rows were chosen to be rich in hits. Some 3.1% of all compounds tested hit in one or more screens of this group.
BoNT-A LC inh2: blocks Botulinum neurotoxin A light chain protease; multiplex microsphere protease substrate cleavage, flow cytometry; inhibition, % at 10 µM; 0.17% of 360,000 active; AID 588499
Anthrax LF inh2: anthrax lethal factor protease inhibition. P15917. multiplex microsphere protease cleavage assay, LF. inhibition, % at 10 µM. 0.12% of 360,000 active
Bead autofluor: flagged as autofluorescent in microsphere protease counterscreen. compound autofluorescence counterscreen, microsphere flow cytometry; hits give high values. AID 624483. 3.1% of 360,000 active. fluorescence intensity (no concentration beside the values); in the data active = fluorescence intensity above about 16000; inconclusive = no clear call, values can overlap the other calls
BoNT F protease: blocks Botulinum neurotoxin F light chain protease; AID 588497; 0.22% of 360,000 active; inhibition, % at 10 µM; Multiplex microsphere protease cleavage assay, flow cytometry; in the data active = inhibition above about 35%, passing the limit was not always enough; inconclusive = no clear call, values can overlap the other calls
PriA SSB inh: inhibitors of Klebsiella pneumoniae PriA binding to SSB C-terminal tail | 0.6% of 430,000 active | AID 1272365 | inhibition, % at 33 µM | AlphaScreen SSBct-PriA binding, biotinylated peptide; in the data active = inhibition mostly above about 37%, no sharp cut-off; inactive = mostly below about 20%
A number is an active result; - = inactive; ? = inconclusive; . = no result shown. Cut-off read from the data, not from the text of the source, unless noted: active = inhibition above about 30%; inconclusive = no clear call, values can overlap the other calls; inactive = below that.

SMILES	BoNT-A LC inh2	Anthrax LF inh2	Bead autofluor	BoNT F protease	PriA SSB inh
O=C(CCC(=O)OC(C(=O)c1ccccc1)c1ccccc1)Nc1ccccc1 (stereo unspecified)	-	-	21923	-	-
CC(C)Cn1cc(C(=O)NCCCN2CCCC2=O)c2c3ccccc3n(C)c2c1=O	-	-	16933	-	-
CN(C)S(=O)(=O)N1CCCSCC1CN1CCOCC1 (stereo unspecified)	.	.	.	.	-
COc1cccc(OC)c1NC(=O)Cn1nc(-c2ccc3c(c2)OCCO3)ccc1=O	-	-	-	-	-
Cc1nn2c(NCCOCCO)c3c(nc2c1-c1ccccc1)CCCC3	-	-	-	-	-
Cc1ccccc1OCC(=O)OCC(=O)c1ccc(OCc2ccccc2)cc1	-	-	-	-	-
COc1ccc(CNC(=O)NCc2ccccc2-c2ccsc2)cc1OC	.	.	.	.	-
Cc1cc([N+](=O)[O-])nn1Cn1nc([N+](=O)[O-])cc1C	-	-	-	-	-
O=C(Nc1c(-c2ccccc2)nc2ccccn12)c1ccco1	?	-	22214	-	-
CCN(CC)S(=O)(=O)c1cccc(-c2nnc(SCC(=O)NC3CCCCCC3)n2N)c1	-	-	22076	-	-
COc1ccc(NC(=O)CN2C(=O)C(C)Oc3ccccc32)c(OC)c1 (stereo unspecified)	-	-	-	-	-
COC(=O)c1cccc(S(=O)(=O)N2CCC(NC(=O)Nc3cccc(F)c3)CC2)c1	-	-	17460	-	-
Cc1ccc(S(=O)(=O)N2CCN(C(=O)C3CCCO3)CC2)cc1C (stereo unspecified)	-	-	-	-	-
CCCOc1ccc(C(=O)N2CCN(c3ccc(NC(=O)CC)cc3Cl)CC2)cc1	?	-	20982	-	-
C/C(CCc1ccc2c(c1)OCO2)=N\N=C1\NC(=O)CC(C(=O)Nc2ccc(Cl)cc2)S1 (stereo unspecified)	-	-	21037	-	.
CC(=NCC1CCCO1)c1c(O)n(C2CCCCC2)c(=O)[nH]c1=O (stereo unspecified)	-	-	-	-	-
COc1ccc(CCC(=O)NCC(c2ccsc2)N2CCN(C)CC2)cc1 (stereo unspecified)	.	.	.	.	-
Cc1ccccc1OCc1nnc(SCC(=O)NCc2ccccc2)n1C	-	-	-	-	-
Cc1nn2c(N3CCN(C)CC3)cc(C(C)(C)C)nc2c1-c1ccccc1	-	-	-	-	-
CCn1c(SCc2nc3ccccc3[nH]2)nnc1-c1cccnc1	?	-	24875	-	-
O=C(NCc1cnn2c1CCCC2)c1ccc(Br)o1	.	.	.	.	-
O=S(=O)(Cc1ccc(Cl)cc1)c1ccc(N2CCN(Cc3ccc4c(c3)OCO4)CC2)nn1	.	.	.	.	-
Cc1ccc(NC(=O)c2csc(-c3ccccc3)c2C)cc1	-	-	23926	-	-
COc1ccc(/C=C/C(=O)c2ccc[nH]2)c(OC)c1OC	-	-	-	-	-
Cc1c(N=Cc2ccc(Br)s2)cccc1[N+](=O)[O-]	-	-	23875	-	-
SMILES	BoNT-A LC inh2	Anthrax LF inh2	Bead autofluor	BoNT F protease	PriA SSB inh
COc1cccc(C(=O)N2CCN(c3nc(N4CCOCC4)nc(-n4ccnc4)n3)CC2)c1OC	.	.	.	.	-
O=C(c1ccc2ccccc2c1)N1CCOC2(CCOCC2)C1	.	.	.	.	-
CCOc1ccccc1OCC(=O)Nc1ccc(S(=O)(=O)Nc2nc(C)cc(C)n2)cc1	-	-	20817	-	-
NCc1cccc(-n2cccn2)c1	?	-	21167	-	-
COc1ccc(CCNC(=O)N2CCN(CCn3nc(C)cc3C)CC2)cc1	.	.	.	.	-
Cc1onc(-c2ccccc2Cl)c1C(=O)NCCN1CCN(c2ccccc2F)CC1	.	.	.	.	-
O=C(c1cccn2c(=O)c3cc(Cl)ccc3nc12)N1CCC2(CC1)OCCO2	-	-	-	-	-
Cn1cnnc1SCC(=O)Nc1cc(C(F)(F)F)ccc1N1CCOCC1	-	-	-	-	-
Cc1ccc(S(=O)(=O)Nc2ccc3c(c2)nc2n3CCN(Cc3ccccc3)C2)cc1	-	-	18646	-	-
O=C(Cc1ccc(F)cc1)Nc1nccs1	-	-	-	42	-
CC1(O)c2ccccc2C(=O)N1Cc1ccccc1 (stereo unspecified)	-	-	17655	-	-
CCOC(=O)C1CCN(C(=O)CSc2cc(=O)n(CC)c3ccccc23)CC1	-	-	16952	-	-
Cc1ccc2nc(N/N=C/c3ccccc3C#N)nc(-c3ccccc3)c2c1	-	-	17384	-	.
O=C(Nc1ccc(S(=O)(=O)Nc2ncccn2)cc1)c1ccccc1	-	-	-	-	-
COc1ccc2nc(N(CCCn3ccnc3)C(=O)/C=C/c3cccs3)sc2c1	.	.	.	.	53
O=C(NCSC1=NCCS1)c1ccccc1	-	-	24719	-	-
O=C(CSc1nc2ccccc2o1)N1CCC(Oc2cnccn2)CC1	.	.	.	.	-
CCC(C)[C@H](N)c1nnc(SCC(=O)c2ccc(Cl)cc2)o1 (stereo partly specified)	-	-	19418	-	-
